High-throughput results as filed in PubChem BioAssay.
PINK1 expr mod: PINK1 expression modulation. actives 0.2% (n = 410,000). PINK1 immunofluorescence, high-content cytometry, 24 h. Potency, µM (doses to about 76.6 µM), inactives show at the highest dose activation (PINK1 increase), actives largely listed as activators. AID 624263; active means well fitted activation curve with a large enough effect; inconclusive means small, poorly fitted or top-dose-only effect; cell line not stated here; further: % of control where 0% means no effect; nearly all actives have a fitted effect of over 65% in size
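Fluorescence from anti-PINK1 antibody, together with nuclear and cell stains, was scanned on a laser-scanning cytometer. Before staining, stable-line cells were incubated 24 hours with compounds at 5 concentrations; primary antibody 12 h at 10 degrees C.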
MCF10A rerep: induces DNA re-replication in MCF 10a normal breast cells. MCF 10A DNA re-replication, Hoechst nuclear intensity, 48 h. Potency, µM (series often up to 46.1 µM), without a hit: at the highest dose activity, positive = re-replication, hits mostly activators. actives 2.9% (n = 350,000). AID 624296; further: % of control where 0% means no effect; nearly all actives have a fitted effect of over 50% in size
SW480 rereplic: DNA re-replication induction in SW480 cells; AID 624297; SW480 DNA re-replication, Hoechst DNA content imaging, 48 h; actives 1.8% (n = 340,000); Potency, µM (doses to about 46.1 µM), without a hit: top-dose re-replication activation, actives largely listed as activators; further: % of control where 0% means no effect; nearly all actives have a fitted effect of over 55% in size
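250 cells/well; 23 nL cpd via pin tool; 48 hr, 37 C, 5% CO2; Hoechst 40 min; imager read of total nuclear intensity, ex 405/em 500-530 nm.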
KB-3-1 tox: kills parental KB-3-1 adenocarcinoma cells; KB-3-1 viability, CellTiter-Glo ATP luminescence, 72 h; Potency, µM (highest dose often 46.1 µM), usual class: cytotoxic; actives 1.4% (n = 400,000); further: on the % scale 0 is the no-effect control and ±100 the full control effect; nearly all actives have a fitted effect of over 60% in size
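Parental KB-3-1 adenocarcinoma cells in phenol-red-free DMEM with 10% FBS were pin-treated with compounds at several concentrations, incubated 72 h at 37 °C, and viability read by CellTiter-Glo luminescence; concentration-effect curves were fitted after normalization.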
KB-V1 cytotox: KB-V1 MDR subline cytotoxicity; Potency, µM (series often up to 46.1 µM), most hits filed as cytotoxic; KB-V1 MDR cells viability, CellTiter-Glo, 72 h; actives 3.4% (n = 400,000); further: on the % scale 0 is the no-effect control and ±100 the full control effect; nearly all actives have a fitted effect of over 60% in size
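Cytotoxicity toward P-gp-expressing KB-V1 cells was determined as loss of CellTiter-Glo luminescence after 72 h at 37 degrees C. Compounds were tested in quantitative HTS format across a concentration range, with curves fitted to normalized data.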
PTAP TSG101 blk: blocks PTAP/TSG101 interaction to inhibit HIV-1 budding; Potency, µM (highest dose often 115 µM), inactives show top-dose activity change, negative = inhibition, most hits filed as inhibitors; Q99816; 340,000 tested, under 10 active; Fluorescence polarization, FITC-PTAP peptide / Tsg101 binding; active means well fitted inhibition curve with a large enough effect in the main read-out, with a control signal flat, not every such curve was filed as active; inconclusive means small, poorly fitted or top-dose-only effect, or effect the other way, or a change in a side signal; inactive means no such curve, though single readings can be large or run the other way; further: % of control where 0% means no effect
Target sequence (Q99816 whole entry, looked up): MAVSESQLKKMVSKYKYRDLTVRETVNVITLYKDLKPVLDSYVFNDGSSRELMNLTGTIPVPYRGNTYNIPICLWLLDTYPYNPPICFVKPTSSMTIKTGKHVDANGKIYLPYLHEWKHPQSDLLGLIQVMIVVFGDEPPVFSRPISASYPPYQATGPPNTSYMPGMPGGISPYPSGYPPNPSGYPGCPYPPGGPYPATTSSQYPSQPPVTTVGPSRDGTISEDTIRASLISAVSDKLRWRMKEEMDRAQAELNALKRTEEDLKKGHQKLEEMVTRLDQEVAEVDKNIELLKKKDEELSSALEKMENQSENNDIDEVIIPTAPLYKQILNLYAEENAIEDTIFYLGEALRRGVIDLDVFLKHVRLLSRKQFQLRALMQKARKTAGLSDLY
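Tsg101 binding domain (10 uM final) was mixed with compound and a FITC-labeled PTAP peptide (50 nM final) in HEPES pH 7.5 buffer with NaCl, Tween 20, EDTA and TCEP; fluorescence polarization was read after 20 min at r.t.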
Numbers without * were called inactive; i = inactive; ? = inconclusive; / = no result shown; ! = not confirmed by another sample; [ ] = remark or other dose. Only some compounds are listed: those with a hit (about 6.8% of all), similar ones and a draw of the others. Unless noted, the call rests on the fitted dose curve; in most records, active means well fitted curve in the direction sought with a large enough effect; inconclusive means small, poorly fitted or top-dose-only effect, or another doubt; inactive means no such curve, though single readings can be large; an effect the other way counts as inactive or inconclusive. Potency means the concentration at half of the fitted maximal effect.

SMILES | PINK1 expr mod | MCF10A rerep | SW480 rereplic | KB-3-1 tox | KB-V1 cytotox | PTAP TSG101 blk
CCOc1ccc(OCC)c(NC(=O)CN(C)S(=O)(=O)c2ccc3[nH]c(=O)oc3c2)c1 | -1% | / | / | i | i | /
COc1ccccc1OCC(=O)Nc1cc(-c2ccc(C)cc2)no1 | 0% | / | / | i | i | /
COc1ccc(CN2C(=O)/C(=C/c3ccncc3)SC2=S)cc1 | -3% | 23µM* | ? | i | i | -1%
COCc1cc(C)nc(SCc2nc3ccccc3c(=O)[nH]2)c1C#N | 18% | 2.1µM* | ? | i | i | -2%
Cc1cc(C)cc(-n2ccnc2SCC(=O)Nc2ccc3c(c2)OCO3)c1 | -3% | / | / | i | i | /
COc1ccc(C(=O)NC(Nc2ccccc2)C(Cl)(Cl)Cl)cc1 (stereo not drawn) | 5% | ? | 2% | ? | 8.2µM* | -4%
CCOC(=O)c1sc(NC(=O)Nc2ccccc2Cl)cc1C | ? | ? | 0% | ? | 21µM* | -8%
CCC(=O)NC(Nc1sc2c(c1C(=O)OC)CCC2)C(Cl)(Cl)Cl (stereo not drawn) | ? | ? | -6% | ? | 23µM* | -1%
O=C(CN1CCCc2ccccc21)N/N=C/c1ccccc1O | 0% | 8% | ? | ? | 13µM* | 0%
C#CCOCCOCCOCCNc1nc(N2CCN(C(=O)CCCCCCCCCCNC(=O)Cn3cc(CCCCCN)nn3)CC2)nc(N2CCN(C(=O)CCCCCCCCCCNC(=O)Cn3cc(C[C@@H](C)O)nn3)CC2)n1 | 4% | 23µM* | 1% | i | i | /
COc1cc2c(cc1OC)C1(Nc3c-2c(Cc2ccccc2)nn3-c2ccccc2)C(=O)Nc2ccccc21 (stereo not drawn) | 0% | 6.5µM* | ? | ? | i | -8%
COc1ccc(-c2nnc3sc(-c4ccco4)nn23)cc1OC | 11% | 5% | -6% | ? | 2.1µM* | -2%
O=[N+]([O-])c1ccc(O)c(Nc2ncnc3ccccc23)c1 | 0% | -5% | -146% | i | i | -3%
Cc1sc2ncnc(SCC(=O)N3CCCC3)c2c1C | 1% | 4% | -2% | i | i | -6%
COc1ccc(-c2noc(CSc3nnc(Cc4ccccc4)n3-c3ccc(Cl)cc3)n2)cc1 | -5%[38.3 µM] | ? | 19% | i | 12µM* | -7%
COc1ccc(C2CC(=O)c3c([nH]c(C(=O)OCCOc4ccccc4)c3C)C2)cc1OC (stereo not drawn) | 1% | / | / | i | i | /
CCCCc1oc2ccccc2c1C(=O)c1cc(I)c(OCCN(CC)CC)c(I)c1 | 15% | 9.2µM*! | 23µM*! | i | i | -6%
Cc1ccc(NC(=O)c2c(C)noc2-c2snnc2C)cc1 | 10% | 19% | 12% | ? | ? | -1%
CCn1c(=O)c2cc(C(=O)N(C)c3cc(Cl)c(OC)cc3OC)sc2c2ccccc21 | 1% | / | / | i | i | /
COc1cc(OC)c(N(C)C(=O)C2CCCN(c3ncnc4c3nc3n4CCCCC3)C2)cc1Cl (stereo not drawn) | 6% | / | / | i | i | /
CC/C(=N\NC(=O)c1ccc(CN(C)S(=O)(=O)c2ccc(C)cc2)cc1)c1ccc(OC(F)F)cc1 | 2% | -3% | ? | ? | 15µM* | 0%
Cc1nc(N2CCN(C)CC2)c2nnn(Cc3ccccc3)c2n1 | 1% | / | / | / | / | /
COc1cc2c(C(=O)N(C)c3cc(Cl)ccc3OC)cn(CC(C)C)c(=O)c2cc1OC | 5% | / | / | i | ? | /
CN(Cc1ccccc1)CC(O)COc1ccc(CNCc2ccc(Cl)s2)cc1 (stereo not drawn) | 0% | 16µM* | 21µM* | i | i | -9%
Cc1ccc(NC(=O)CCSc2nnc(-c3ccco3)o2)cc1 | 2% | 6% | -3% | ? | 23µM* | -7%
SMILES | PINK1 expr mod | MCF10A rerep | SW480 rereplic | KB-3-1 tox | KB-V1 cytotox | PTAP TSG101 blk
COc1ccc(-c2ccc(CN3C(C(C)C)C(=O)N(Cc4cn(Cc5ccco5)nn4)CCS3(=O)=O)cc2)cc1OC (stereo not drawn) | 0% | / | / | i | i | /
CCOC(=O)c1c(NC(=O)/C=C\C(=O)O)sc(C)c1-c1ccccc1 | 0% | 21µM* | ? | i | i | -3%
Cc1cccc(Nc2nc(-c3ccncc3)cs2)c1 | 2% | ? | ? | i | ? | -3%
Cc1nc2c(c(C)nn2C(C)(C)C)c(C)c1CCC(=O)Nc1ccc(F)cc1 | 4% | / | / | i | ? | /
COc1ccc(C(=O)NC(C(=O)NCc2ccccc2OC)C(C)C)cc1 (stereo not drawn) | 1% | 0.92µM* | -44% | i | i | -6%
Cc1cc(-n2c(C)cc(C(=S)N3CCOCC3)c2C)ccc1Br | -3% | ? | 1% | ? | 8.2µM* | -3%
Cc1c(C(=O)Nc2ccc(S(=O)(=O)N(C)C3CCN(C)CC3)cc2)oc2c(Cl)cccc12 | -2% | ? | ? | ? | ? | -5%
COc1ccc(C=C(c2nc3ccccc3s2)c2nc3ccccc3s2)cc1O | 0% | 13µM* | ? | i | ? | -1%
COC(=O)c1cccc(NC(=O)c2ccc(S(=O)(=O)N(C)c3ccccc3OC)cc2)c1 | -2% | / | / | i | ? | /
O=C(NC1CCCC1)c1ccc(CSc2nc3cccnc3n2Cc2ccccc2F)cc1 | -1% | / | / | i | i | /
O=C1c2ccccc2C(=O)C1c1ccc2ccccc2n1 | 2% | ? | 0% | i | 2.6µM*! | -1%
O=C(c1cccc(N2CCCC2=O)c1)N1CCN(c2ccc(F)cc2)CC1 | -2% | 8% | 27% | i | ? | 0%
Cc1cccc(CSc2nc3c(c(=O)[nH]2)CCCC3)c1 | ? | -3% | -4% | i | i | -3%
CC[C@]12CCCN3CCc4c(n(c5ccccc45)C(=O)C1)[C@@H]32 | 3% | ? | 13µM* | ? | 4.1µM* | 1%
Oc1cccc(Nc2nc(O)c(/C=C3\C=Nc4ccccc43)s2)c1 | 4% | ? | ? | i | i | 93%
Cc1nc(-c2ccc3c(c2)OCCO3)cs1 | 3% | -1% | -9% | i | i | -2%
C#CCN(C[C@@H]1[C@@H](OC(=O)NCc2ccccc2F)[C@@H](OC(=O)NCc2ccccc2F)Cn2c(=O)n(CCCCCC)c(=O)n21)S(=O)(=O)c1ccc(C)cc1 | 4% | / | / | i | i | /
COc1ccc(-c2nc3c4ccccc4ccn3c2CN2CCOCC2)cc1OC | 1% | ? | -16% | i | 16µM* | 0%
CCOc1ccc(-c2nn(-c3ccccc3)cc2C2NC(=O)NC(C)=C2C(=O)OC(C)C)cc1 (stereo not drawn) | -4% | / | / | ? | i | /
